From PubChem
IL1B secr inh: blocks inflammasome-driven IL-1 beta release. THP-1 LPS/ATP IL-1B secretion, AlphaLISA, 16 h; active compounds read low. 4.7% of 360,000 active. AID 743279. activity change, % at 57.5 µM; in the data active = activity change below about -50%; inconclusive = mostly about -30% to -49%; also: % is scaled to controls: 0 for no effect and ±100 for the full control effect
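THP-1 cells pretreated 1 hr with compounds (up to 57.5 uM final), then stimulated with LPS (250 ng/mL final) plus ATP (1.25 mM final); secreted IL-1B measured by AlphaLISA after 16 hr, decreased signal indicating inhibition.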
USP1-UAF1 inh: USP1/UAF1 (human) deubiquitinase inhibition. O94782. 0.23% of 390,000 active. recombinant USP1/UAF1, Ub-Rhodamine cleavage fluorescence. Potency, µM (series often up to 57.1 µM), inactives show top-dose activity change, negative = inhibition, actives largely listed as inhibitors; also: potency is read from the fitted curve at half-maximal effect; % is scaled to controls: 0 for no effect and ±100 for the full control effect; nearly all actives have a fitted effect of over 60% in size
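High-throughput fluorogenic screen: 1nM USP1/UAF1 complex, Ub-Rho substrate 150nM final, 50mM HEPES pH 7.8 with 0.5mM EDTA, 0.1 mg/ml BSA, 1mM TCEP and 0.01% Tween-20.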
S2 tox: reduces viability in counter-screen for ATXN expression inhibitors | S2 cells (HEK-293 line with an ATXN2-luciferase reporter) viability, CellTiter-Fluor protease fluorescence, 24 h | Potency, µM (titrated, usually from 56.7 µM), actives largely listed as cytotoxic | 0.49% of 400,000 active | AID 651635; also: potency is read from the fitted curve at half-maximal effect; nearly all actives have a fitted effect of over 40% in size
ATXN2 expr inh: ATXN2 expression inhibition. Potency, µM (doses to about 57 µM), for the others: at the highest dose activity change, negative = inhibition, actives largely listed as inhibitors. 0.72% of 360,000 active. HEK-293 ATXN2-luciferase reporter, luminescence, 24 h; also: potency is read from the fitted curve at half-maximal effect; % is scaled to controls: 0 for no effect and ±100 for the full control effect; nearly all actives have a fitted effect of over 55% in size
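qHTS (up to 57 uM final) was run with 24 h compound exposure of reporter cells at 37 °C. Each well was multiplexed: SteadyGlo luminescence measured ATXN2-luciferase expression after a fluorogenic Gly-Phe-AFC viability readout (25 uM final).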
USP2a inh: inhibitors of human ubiquitin-specific protease USP2a; O75604; USP2 core, Ub-CHOP2 coupled fluorogenic reporter, 485/531; Potency, µM (series often up to 38.3 µM), inactives show at the top dose activity change, negative = inhibition, actives largely listed as inhibitors; 0.01% of 330,000 active;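 also: potency is read from the fitted curve at half-maximal effect; plate controls were DMSO wells for no effect and full inhibition by NEM control for full effect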
Target sequence (O75604 whole entry, looked up): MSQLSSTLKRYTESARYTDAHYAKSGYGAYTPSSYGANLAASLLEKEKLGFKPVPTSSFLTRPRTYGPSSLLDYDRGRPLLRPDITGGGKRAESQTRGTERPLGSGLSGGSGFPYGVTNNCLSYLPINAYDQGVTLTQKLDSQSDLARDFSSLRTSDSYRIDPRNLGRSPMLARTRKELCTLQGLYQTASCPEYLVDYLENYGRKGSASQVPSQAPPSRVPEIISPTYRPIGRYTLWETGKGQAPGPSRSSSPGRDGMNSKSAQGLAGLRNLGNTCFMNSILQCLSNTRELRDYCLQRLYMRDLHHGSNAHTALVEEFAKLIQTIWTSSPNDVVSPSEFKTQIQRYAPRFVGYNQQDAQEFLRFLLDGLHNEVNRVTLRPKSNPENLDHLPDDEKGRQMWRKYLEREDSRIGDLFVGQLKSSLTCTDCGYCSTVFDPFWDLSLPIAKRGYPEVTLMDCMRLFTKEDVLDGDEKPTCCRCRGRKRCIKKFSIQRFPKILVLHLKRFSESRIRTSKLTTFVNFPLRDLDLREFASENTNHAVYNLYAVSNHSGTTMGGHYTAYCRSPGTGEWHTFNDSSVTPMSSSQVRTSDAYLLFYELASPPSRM
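Cell-free coupled assay: 10nM USP2 core preincubated 30min RT with compound in Tris-HCl pH 8.0/CaCl2/CHAPS buffer, then 25nM Ub-CHOP2 and 25nM reporter substrate; fluorescence (Ex 485/Em 531) read after 60min RT, normalized to NEM inhibition, concentration-response curves fitted.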
The depositor's hits bear a star; i = inactive; ? = inconclusive; nt = not tested or not shown; ! = a repeat was not active. This is a sample that favours compounds with a hit; in the whole collection about 4.8% have one here. Unless noted, calls follow the shape of the dose curve; as a rule, active = well fitted curve in the direction sought with a large enough effect; inconclusive = small, poorly fitted or top-dose-only effect, or another doubt; inactive = no such curve, though single readings can be large; an effect the other way counts as inactive or inconclusive.

SMILES	IL1B secr inh	USP1-UAF1 inh	S2 tox	ATXN2 expr inh	USP2a inh
O=C(C(=C1N(Cc2ccc(Cl)nc2)CCN1Cc1ccc(Cl)nc1)[N+](=O)[O-])C(Cl)Cl	-71*	-18%	?	nt	0%
C=C1C(=O)O[C@H]2[C@H]1[C@H](OC(=O)CC(=O)O[C@@H]1C[C@@H](C)[C@@H]3C=CC(=O)[C@@]3(C)[C@H]3OC(=O)C(=C)[C@H]13)C[C@@H](C)[C@H]1C=CC(=O)[C@]12C	-105*	-6%	?	?	9%
CCCCn1c(O)c(C(=O)/C=C/c2ccc3c(c2)OCO3)c(=O)[nH]c1=O	-73*	5%	i	-30%	7%
CNc1cc(Cl)c2nonc2c1[N+](=O)[O-]	-105*	-22%	22µM*	28µM*	2%
C=C(C)C(Cc1c(OC)ccc(C(=O)/C=C/c2ccc(O)cc2)c1O)OO (centres undefined)	-70*	?	?	-32%	-3%
CCOC(=O)N1CCC(NC(=O)CCc2nc(C3=CCN(C)CC3)no2)CC1	-63*!	-16%	i	1%	1%
C[C@H]1CC[C@@]2(NC1)O[C@@H]1C[C@H]3[C@@H]4CC[C@@H]5C[C@@H](O)CC[C@@]5(C)[C@@H]4CC[C@]3(C)[C@@H]1[C@@H]2C	nt	nt	i	nt	nt
CN(C)c1ccc(C(=O)c2ccc(N(C)C)cc2)cc1	27	-17%	i	27%	1%
O=C1NC(=O)N(c2ccc3c(c2)OCO3)C(=O)/C1=C/c1cccs1	-104*	-22%	i	-17%	4%
C=C1C(=O)O[C@H]2C[C@@H](C)[C@@H]3C=CC(=O)[C@@]3(C)C[C@H]12	-111*	33%	?	6.3µM*	3%
COc1cccc(C(=O)Nc2ccc3nc(SCC(=O)N(C)c4ccccc4)sc3c2)c1	nt	-3%	?	?	nt
Cc1cc(C)cc(N2C(=O)NC(=O)/C(=C/c3cccn3-c3ccc(Cl)cc3)C2=O)c1	-96*	-27%	nt	?	3%
O=C1NC(=O)C(=Cc2ccc(Sc3ccccc3)o2)C(=O)N1	-100*	-17%	?	?	0%
O=C1NC(=O)C(=Cc2cccc(OCCOc3ccccc3)c2)C(=O)N1	-5	-10%	i	-20%	1%
CSCCC(c1nnnn1C1CCCCC1)N1CCC(n2c(=O)[nH]c3ccccc32)CC1 (centres undefined)	-23	nt	?	?	nt
Cc1cc(C)cc(-n2c(SCC(=O)NCc3ccc(F)cc3)nc3c([nH]c4ccccc43)c2=O)c1	nt	-24%	?	18%	nt
CCOC(=O)C1(CCOc2ccccc2)CCN(Cc2cccc(O)c2)CC1	-86*	-21%	i	-25%	5%
Cc1cccc(N2C(=O)NC(=O)/C(=C/c3ccc([N+](=O)[O-])o3)C2=O)c1	-1	?	i	-4%	-17%
CCOC(=O)C1(CCc2ccccc2)CCN(Cc2cccc3cnccc23)CC1	-111*	?	i	-32%	-7%
CCOC(=O)c1c(-n2c(C)cc(/C=C3\C(=O)NC(=O)N(C)C3=O)c2C)sc2c1CCCC2	-73*	-10%	i	-23%	3%
Oc1cccc2cccnc12	nt	nt	13µM*!	11µM*!	-1%
c1ccc(CNc2c3c(nc4ccccc24)CCC3)cc1	-93*	-10%	?	18µM*	0%
CC(C)(C)n1nnnc1C(CCc1ccccc1)N1CCC2(CC1)C(=O)NCN2c1ccccc1 (centres undefined)	-60*	nt	?	?	nt
CCN(CC)C(=O)c1ccc(NC(=O)CCn2nc(-c3ccc(Cl)cc3)c3ccccc3c2=O)cc1	nt	-3%	?	?	nt
CC(C)(C)OC(=O)c1ncn2c1[C@@H]1CCCN1C(=O)c1c(Br)cccc1-2	nt	nt	i	7%	nt
SMILES	IL1B secr inh	USP1-UAF1 inh	S2 tox	ATXN2 expr inh	USP2a inh
CN(Cc1cccc(-c2ccncc2)c1)C(=O)Oc1ccccc1Cl	18	nt	?	?	nt
CN1CCN(c2ccc(S(C)(=O)=O)cc2[N+](=O)[O-])CC1	0	-3%	i	-16%	0%
O=C(O)c1ccc(=O)[nH]c1	nt	nt	i	12%	nt
O=C(CN1CCN(C(=O)CNC(=O)c2ccc(-c3ccccc3)cc2)CC1)Nc1ccccc1Cl	?	-5%	?	nt	nt
Cc1cc(/C=C2\C(=O)NC(=O)N(c3ccc(Cl)cc3)C2=O)c(C)n1-c1sc2c(c1C#N)CCCC2	-26	?	?	nt	3%
COc1ccc(NC2=NCC(C)S2)cc1 (centres undefined)	-15	-2%	i	15%	8%
O=C1C=CC[C@@H]2[C@H]3CCCN4CCC[C@@H](CN12)[C@@H]34	nt	nt	nt	1.5µM*	nt
C[C@H]1CN([C@@H](C)CO)C(=O)CCCn2nncc2CO[C@H]1CN(C)C(=O)Nc1ccc(N2CCCCC2)cc1	-10	5%	i	-3%	nt
COc1ccc(NC(=O)CN2C(=O)CN=C(c3ccccc3)c3ccccc32)c(OC)c1	nt	-16%	nt	nt	nt
CCCCn1c(O)c(/C=N/N2CCCCC2c2cccnc2)c(=O)[nH]c1=S (centres undefined)	29	-19%	i	-4%	5%
O=C1NC(=O)C(=Cc2ccc(-c3ccc(Cl)cc3)o2)C(=O)N1	-108*	?	28µM*	?	-2%
O=C(O)c1ccccc1NS(=O)(=O)c1cccc(N=Nc2c(O)[nH]c(=S)[nH]c2=O)c1	1	-18%	?	-19%	0%
CC(=O)c1cn(Cc2ccc(F)cc2)c2ccccc12	30	?	i	-27%	1%
CCOc1ccc(CN2CCCC(C(=O)c3ccccc3OC)C2)cc1 (centres undefined)	-58*	-13%	i	-32%	0%
O=c1c2ccccc2nc(/C=C\c2ccccc2[N+](=O)[O-])n1-c1ccccc1O	-98*	-10%	?	-1%	3%
CCCCCn1c(NC(=O)c2ccco2)c(C(=O)OCC)c2nc3ccccc3nc21	-101*	7.1µM*	i	?	0%
Cc1cc([N+](=O)[O-])c2ccccc2[n+]1[O-]	-99*	-22%	nt	nt	-1%
CCC1CN2CCc3cc(OC)c(OC)cc3C2CC1CC1NCCc2c1[nH]c1ccc(O)cc21 (centres undefined)	-101*	-17%	?	0.0075µM*	nt
CN1CCN(Cc2ccccc2Sc2ccccc2)CC1	-80*	-7%	i	-8%	0%
Cc1ccc(N2C(=O)NC(=O)/C(=C\c3ccoc3)C2=O)cc1	3	-31%	i	31%	?
Nc1ccc2c3c(cccc13)-c1ccccc1-2	2	5.6µM*	nt	14%	nt
CCCc1nc(SC)ncc1C(=O)Nc1ccc(Cl)cc1C(=O)c1ccccc1	nt	-15%	i	-2%	nt
O=C1C(=O)c2ccccc2-c2ccccc21	-108*	1µM*	2.8µM*	2.5µM*	3%
CCCSc1cc(OC)c(CCN)cc1OC	nt	nt	i	nt	nt
CCN(CCCl)c1cc(CN(C)C)cc(NC(=O)c2ccc(C(=O)Nc3cc(CN(C)C)cc(N(CC)CCCl)c3)cc2)c1	-94*	-15%	nt	0.71µM*	nt
CCOC(=O)[C@]12Cc3cc(C)ccc3[C@H]1N(CCC(=O)OC)C(=O)c1ccccc12	-113*	nt	18µM*	-29%	nt
